Rows were chosen to be rich in hits. Some 4.1% of all compounds tested hit in one or more screens of this group.
Mac1 fbg enh = CD11b/CD18-fibrinogen binding enhancement; AID 1499; activation, % at 10 µM; K562 CD11b/CD18 adhesion to fibrinogen, ATPlite luminescence; hit rate 0.07% among 93,000; P05107+P11215;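 active = 10 µM primary screen giving 50% or more activity, confirmed by 40% or more on retest at that dose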
MRP reversal = reverses drug resistance mediated by MRP; hit rate 0.04% among 85,000; differential viability (reversal), % at 10 µM; H69AR cells + 2 uM doxorubicin, CellTiter-Glo, 72 h;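 active = viability drop by adding the cancer drug above about 55%, with treated viability meeting a 40% cutoff, limit read from the data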;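 also: viability without doxorubicin minus viability with 2 µM doxorubicin for each compound; larger differential means the compound sensitizes cells more to doxorubicin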
Cav32 inh = human Cav3.2 channel inhibition, primary screen; hit rate 4% among 100,000; O95180; Cav3.2-expressing cells, Fluo-4 calcium fluorescence FDSS; stronger effect = lower value; B-score at 10 µM; AID 449739;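 active = single-dose well whose peak fluorescence ratio is a statistical outlier from its plate by either plate-standardised score or position-corrected B-score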
Mac1 fbg inh = inhibitors of human CD11b/CD18 binding to fibrinogen. AID 1497. hit rate 0.54% among 93,000. K562 CD11b/CD18 adhesion to fibrinogen, ATPlite luminescence; Mn2+ added to activate the integrin. inhibition, % at 10 µM. P05107+P11215;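 active = primary inhibition of 50% or more at 10 µM, then 40% or more on retest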
MRP-1 activ = activators of MRP-1. H69AR cells + doxorubicin, viability rescue, CellTiter-Glo. viability increase, % at 10 µM. hit rate 0.61% among 140,000;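 active = viability gain under doxorubicin at or above a set limit, the compound median plus 3 SD, cut at about 4.7% in these data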;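 also: MRP-1 overexpressing cells given doxorubicin 25 µM after compound pretreatment; 18-22 h compound pretreatment then 72 h with doxorubicin before readout; 0% = doxorubicin-only wells and 100% = vehicle-treated cells without doxorubicin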
PTK2B oligo ant = Pyk2 (human) oligomerization antagonism | Q14289 | Q293 cells, Pyk2 FERM NanoBiT luminescence; stronger effect = lower value | z-score (the deposit names both 25 µM and 10 µM) | hit rate 0.83% among 99,000;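 active = Z-score of -3 or lower, scaled per plate to the spread of control and sample wells; inactive = z-score above -3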;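 also: negative z-score means lost luminescence so less FERM oligomerization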
Active calls of the source: *; · = not tested or not shown.

SMILES	Mac1 fbg enh	MRP reversal	Cav32 inh	Mac1 fbg inh	MRP-1 activ	PTK2B oligo ant
Cc1ccc(-c2nnn(CC(=O)N(c3ccccc3F)C(C(=O)NCC3CCCO3)c3c[nH]c4ccccc34)n2)cc1 (stereo unspecified)	·	·	-7.1*	·	8.2*	-1.7
O=C(NC(=S)Nc1nc(-c2ccccc2)cs1)c1cccs1	·	·	·	·	-1	·
O=C(/C=C/c1ccc(F)cc1)NCCC1=CCCCC1	·	·	-6.2*	·	0	-0.12
Oc1c(Cl)cc(Cl)cc1C=Nc1ccc2c(c1)OCCO2	1	-20	-9*	-8	-5	-0.59
C=CCn1c(SCC#N)nc2c(c1=O)C(C)(C)Cc1ccccc1-2	·	-16	·	·	-2	-3
O=C(COC(=O)c1ccccc1OCc1ccccc1Cl)NC1CC1	·	17	-0.052	·	-2	-0.54
CCN(Cc1ccccc1)C(=O)c1cc2c(=O)oc3ccc(C)cc3c2s1	-4	-19	-0.54	2	-1	·
COc1ccc(C(C(=O)NC2CCCCC2)N(Cc2cccs2)C(=O)Cc2c[nH]c3ccccc23)cc1 (stereo unspecified)	·	·	-6.4*	·	-4	-2.5
O=[N+]([O-])c1ccc(Cl)c(S(=O)(=O)NCC2CCCO2)c1 (stereo unspecified)	·	·	·	·	-4	·
O=C(NCCO)c1ccc2nc(-c3ccco3)c(-c3ccco3)nc2c1	-1	-6	0.5	-12	-1	-1.2
O=C(O)/C=C\C(=O)NC1CCCCC1	·	·	·	·	29*	·
FC(F)(F)c1cccc(N2CCN(CC3CC4C=CC3C4)CC2)c1 (stereo unspecified)	·	-4	0.2	·	-2	0.76
O=C(Nc1ccc2c(c1)OCO2)C(c1ccc(Cl)cc1)N1CCN(C(=O)c2ccco2)CC1 (stereo unspecified)	1	13	-4.3*	7	-2	-0.84
C=CCOc1c(Br)cc(CNc2ccc(NC(=O)C(C)C)c(OC)c2)cc1OC	·	·	-3.8*	·	-2	1.5
Cn1ncc2nc[nH]c(=O)c21	-2	2	1.1	-15	0	-0.66
COc1cc(/C=C(\C#N)c2ccccn2)ccc1OCC(=O)Nc1cccc(C(F)(F)F)c1	·	·	·	·	-5	·
CCOc1ccc(C(=S)N2CCCC2)cc1OC	·	·	·	·	0	·
Cc1cc(C)n(-c2nnc(C)n2/N=C/c2ccccc2F)n1	-5	12	2	-8	0	0.55
COc1ccc(C(=O)NCCSCc2ccc(C)cc2)cc1	·	·	-5.6*	·	-1	-1.5
Cc1ccc(Oc2cc(-n3nc(C)cc3C)ncn2)cc1	·	0	-0.58	·	0	-0.22
COC(=O)[C@H](CCSC)NC(=O)Nc1ccc(C)c(C)c1	-3	0	-0.028	-12	-2	-0.32
Cc1cccc(-c2nnc(NC(=O)c3ccc(Cl)cc3)o2)c1	-1	5	-4.4*	-2	-4	0.45
CCN(CCNC(=O)C1CCCN(Cc2nc(-c3ccc(OC)cc3)oc2C)C1)c1ccccc1 (stereo unspecified)	-4	-20	-4.9*	24	-3	-0.22
C/C=C/c1ccc(OCCCN2C(=O)NC(C)(C)C2=O)c(OC)c1	-3	4	-0.024	-6	-1	0.26
COCc1cc(C)nc(N2CCN(Cc3ccccc3)CC2)c1C#N	3	8	1.1	52*	-2	-0.06
SMILES	Mac1 fbg enh	MRP reversal	Cav32 inh	Mac1 fbg inh	MRP-1 activ	PTK2B oligo ant
O=C1OC(c2ccc3c(c2)OCO3)N(C(=O)c2ccc(Cl)c(Cl)c2)c2ccccc21 (stereo unspecified)	-5	·	-3.1	1	-3	-3.2*
CC1(OC(=O)C2CCCC2)C(=O)C=C2C=C(c3ccsc3)N(C(CO)CO)C=C2C1=O (stereo unspecified)	·	·	0.61	·	·	·
Cc1cc(NCCCN2CCOCC2)n2c(nc3ccccc32)c1C#N	-4	28	1.7	-21	-3	0.42
O=C(NNc1c2ccccc2nc2ccccc12)c1ccccc1O	·	·	·	·	-1	·
O=C1CC(NCc2cccs2)C(=O)N1c1ccc(Cl)cc1 (stereo unspecified)	-2	4	0.71	66*	-1	1.1
CCn1c(=NC(=O)CSC(C)=O)sc2cc(F)ccc21	2	-8	-11*	-11	-4	-0.47
